Test in all cases: NCI-60 one-dose screen, 48 h (100 = growth as untreated, 0 = no growth, -100 = all killed)
Common to all, as to conditions: 10 µM unless noted

The test system of test [1] is SR leukemia.
Test [2] relates to RPMI-8226 leukemia.
Test [3] concerns OVCAR-8 ovarian.
Test [4] deals with OVCAR-5 ovarian.
The test system of test [5] is OVCAR-4 ovarian.
Test [6] deals with SK-OV-3 ovarian.
Test [7] concerns IGROV1 ovarian.
Test [8] deals with OVCAR-3 ovarian.
Test [9] deals with HS 578T breast.
Test [10] concerns NCI/ADR-RES ovarian.
Test [11] has as its system T-47D breast.
In test [12] the test system is BT-549 breast.
Test [13] concerns SW-620 colon.
For test [14], the system named is MCF7 breast.
The test system of test [15] is HCT-116 colon.
The test system of test [16] is HCC-2998 colon.
Test [17] relates to KM12 colon.
The subject of test [18] is MDA-MB-435 melanoma.

SMILES strings stand for the structures. This is part of a sample that, as a whole, favours compounds with a hit. Of some 83,000 tested, about 20% had one in any assay.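 How to read the values: 0–100, growth inhibition (40 = 60% inhibited); 0, no net growth; -100 to 0, cell death (-40 = 40% of starting cells died; -100 = all dead).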 Values without a mark were called inactive. Calls of active or inactive are those of the source. How the source made its calls: active means growth percent below 10; inactive means the rest.

Data on eight compounds can be found in PubChem BioAssay (NCI).

In the case of `CC1O[C@@H]2C[C@@](O)([C@H]1O)n1c3ccccc3c3c4c(c5c6ccccc6n2c5c31)C(=O)NC4=O` (stereo partly specified), the growth in test [1] is 32%; in [2], 55.3%; in test [3], 63.3%; in test [4], 72.8%; in test [5], 66.8%; in test [6], 48.4%. The growth in test [7] was 67.6%; in [8], 55.4%; in test [9] it was 82.6%; in test [10], 80.7%; in [11], 8.92% (active); in test [12], 36.3%. Moreover, the growth in [13] is 35.4%; in test [14] it was 22.3%; in [15] it was 15.6%; in test [16], 73.4%; in [17], 22.8%.

On to `C#CCOc1ccc2ncnc(Nc3cccc(NC(=O)CCl)c3)c2c1`, for which the growth in [1] was 30.3%; in [2], 64.2%; in test [3], 54.6%; in [4] it was 104%; in [5], 82.7%; in [6], 113%. Moreover, the growth in test [7] is -37.7% (active); in test [8], 51.3%; in [9], 90.5%; in [10] it was 90.8%; in test [11], 85.2%; in test [12] it was 68.6%. Further, the growth in test [18] was 81.7%; in test [14], 41.9%; in test [15] it was 22.9%; in [16], 99.4%; in test [17] it was 71%.

As for `CC(C(=O)O)n1c(O)c(C=Nc2cccnc2)sc1=S` (stereo unspecified), the growth in [1] is 97.8%; in [2], 83.6%; in [3], 90.7%; in test [4], 98.9%; in test [5], 92.4%; in test [6] it was 98.4%. The growth in test [7] is 84.2%; in [8], 105%; in [9], 74.9%; in test [10], 98.7%; in test [11] it was 81.2%; in test [12], 89.2%. Further, the growth was 102% in [13]; 86.7% in [14]; 89.4% in test [15]; 111% in test [16]; 98.7% in [17].

For `CO[C@H](C(=O)[C@@H](O)[C@@H](C)O)[C@@H]1Cc2cc3cc(O[C@H]4C[C@@H](O[C@H]5C[C@@H](O)[C@H](O)C(C)O5)[C@H](O)C(C)O4)c(C)c(O)c3c(O)c2C(=O)[C@H]1O[C@H]1C[C@@H](O[C@H]2C[C@@H](O[C@H]3C[C@@H](OC)[C@H](O)C(C)O3)[C@@H](O)C(C)O2)C(O)(O)C(C)O1` (stereo partly specified), the growth in test [1] is 13.5%; in test [2], 9.26% (active); in test [3] it was 9.53% (active); in test [4] it was 14.5%; in [5] it was 21.7%; in test [6] it was 14.6%. Also, the growth in [7] was 22.3%; in [9], 25.3%; in test [10], 87.3%; in test [11], 0.438% (active); in test [12], -20.1% (active); in [18] it was -30.5% (active). Besides, the growth in test [13] is 22%; in test [14] it was 4.2% (active); in [15], 6.1% (active); in [16], -13.7% (active); in test [17] it was 9.69% (active).

Take `COc1cc(/C=C\c2cc(/C=C\c3ccc(O)c(OC)c3)n(C(=O)CNc3ccc(Cl)cc3)n2)ccc1O`: the growth is 3.39% (active) in [1]; 17.4% in test [2]; 28.2% in test [3]; 86.9% in [4]; 56.6% in test [5]; 21.1% in [6]. The growth is 36.7% in [7]; 22.9% in test [8]; 30% in test [9]; 21% in [10]; 31% in test [11]; -7.11% (active) in test [18]. The growth in test [13] is 24.9%; in test [14] it was 13.8%; in test [15], 7.69% (active); in [16], 48.6%; in test [17], 20.2%.

In the case of `O=C(OC[C@@H]1CO1)c1cccc2c(=O)c3ccccc3[nH]c12`, the growth is 9.87% (active) in [1]; -11.7% (active) in [2]; -56% (active) in test [3]; -21.4% (active) in test [4]; -27% (active) in test [5]; -38.5% (active) in test [6]. For the same compound, the growth was -13.7% (active) in [7]; -25.7% (active) in [8]; -21.5% (active) in test [9]; -16.3% (active) in test [10]; -9.67% (active) in test [11]; -81.7% (active) in test [18]. For the same compound, the growth in [13] is -24.7% (active); in test [14] it was 0.0356% (active); in [15], 2.66% (active); in test [16], -66.2% (active); in test [17], -65.5% (active).

For the compound `CCCCNC1=C(OCC)C(=O)c2ccccc2C1=O`, the growth is 112% in test [1]; 88.1% in [2]; 101% in test [3]; 150% in [4]; 94.3% in [5]; 119% in test [6]. For the same compound, the growth in [7] was 115%; in test [8], 98.3%; in [9], 84.2%; in test [10] it was 97.3%; in test [11] it was 89.6%; in test [18] it was 96.8%. Moreover, the growth was 104% in [13]; 76.3% in test [14]; 80.3% in test [15]; 95.1% in test [16]; 93.7% in test [17].

For `C=CCOC(=O)C1=C(C)NC(=O)NC1c1c(Cl)n(C)c2ccccc12` (stereo unspecified), the growth was 97.9% in test [1]; 81.3% in test [2]; 102% in [3]; 96% in [4]; 103% in [5]; 94.5% in [6]. Moreover, the growth in test [7] was 107%; in test [8] it was 104%; in test [9] it was 98.8%; in [10], 99.2%; in test [11], 92.5%; in [18], 103%. Besides, the growth is 98.6% in [13]; 94.8% in test [14]; 93.4% in [15]; 104% in [16]; 102% in test [17].
